Measurements published in the supplement of paper PMC4166925.
± gives the standard deviation of the averaged measurements. Over roughly 33,000 sequences, “E-score (dimensionless, -0.5 to 0.5)” has its median near -0.049; the highest 2% begin near 0.37. The full list was thinned out, with the highest values kept by preference.

System: T1, PmTbr T-box DNA-binding domain (GST fusion)
T1 sequence: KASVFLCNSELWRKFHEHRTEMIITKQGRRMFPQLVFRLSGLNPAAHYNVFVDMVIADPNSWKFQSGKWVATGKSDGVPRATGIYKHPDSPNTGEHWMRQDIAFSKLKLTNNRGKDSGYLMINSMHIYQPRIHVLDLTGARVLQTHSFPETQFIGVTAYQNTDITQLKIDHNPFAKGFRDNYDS
Experiment: PBM E-score of 8-mer (E-score (dimensionless, -0.5 to 0.5)); Tbr is Tbrain of the sea star Patiria miniata (Pm) or the sea urchin Strongylocentrotus purpuratus (Sp); higher = stronger binding preference
Conditions: the construct has about 5 more residues each side
Method: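 Universal protein-binding microarray (Agilent AMADID 016060, 60-bp probes with a 35-bp variable region) incubated with 200 nM GST-fused Patiria miniata Tbr T-box DNA-binding domain (residues 272-466) in PBS pH 7.5. Scored for every ungapped 8-mer (given with its reverse complement) by the Universal PBM Analysis Suite as E-score (modified Wilcoxon-Mann-Whitney enrichment, range -0.5 to 0.5; >0.45 counts as bound) and Z-score of median probe intensity. Two replicate arrays (datasets 1 and 2).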

Sequence | PBM E-score of 8-mer
AGGTGAGA | 0.486 ± 0.0024
CACCTCCC | 0.423 ± 0.0044
CGGTCAAC | -0.0198 ± 0.048
AGTTGCGG | 0.0771 ± 0.12
CATTTTGC | -0.00766 ± 0.017
CAAGGTGA | 0.406 ± 0.0091
ATTCGCGC | 0.39 ± 0.021
ACGTGAAC | 0.112 ± 0.051
CCGGTGTA | 0.0868 ± 0.027
ACGTGCTA | 0.417 ± 0.019
CAACACGC | 0.229 ± 0.019
GTGGCTCA | 0.0273 ± 0.048
ATCAGTGG | -0.0659 ± 0.059
GACCTGCA | 0.0626 ± 0.036
AACACTTA | 0.42 ± 0.019
CGTGCGGA | 0.0633 ± 0.03
GATGGCGA | 0.1142 ± 0.00067
CGTGAACA | 0.321 ± 0.021
TGCCCACA | -0.0968 ± 0.015
CAGACACC | 0.355 ± 0.0066
GACAAGGC | 0.101 ± 0.025
CTGGCACC | 0.411 ± 0.018
CGTGCGAC | 0.277 ± 0.018
GTCGCGAA | 0.33 ± 0.02
CCGCTGAA | -0.279 ± 0.04
TGTGTCAA | 0.372 ± 0.014
ATTCACAG | 0.355 ± 0.0076

Sequence | PBM E-score of 8-mer
AGGTGTGG | 0.483 ± 0.0024
CTTTCGCC | -0.0672 ± 0.025
ACGACACC | 0.421 ± 0.018
ATTATCAC | 0.38 ± 0.053
CGGAAAAA | -0.0583 ± 0.12
CAAGGTCA | 0.0991 ± 0.0032
CCACTTTC | 0.104 ± 0.06
AACAGGTC | 0.14 ± 0.036
ATGTTAAC | 0.161 ± 0.015
AGCGTTAA | 0.265 ± 0.06
GCTTGGTA | -0.112 ± 0.032
CATCGCAG | 0.0526 ± 0.063
TGCGTTAA | 0.109 ± 0.017
ATATTCTC | -0.0331 ± 0.008
ATGAGAAA | -0.182 ± 0.17
CAATAGCG | 0.118 ± 0.13
CGCGAGAA | 0.32 ± 0.0046
CACATTGG | 0.281 ± 0.053
CCTTGCGA | 0.243 ± 0.012
ATTGTCGG | 0.0329 ± 0.01
CGCAAAAC | 0.0965 ± 0.0024
CTGTCAGA | 0.211 ± 0.014
GGTTCTTA | -0.0403 ± 0.11
CTATACCA | -0.205 ± 0.013
GCGTTAAC | 0.275 ± 0.056
GCTGACAA | 0.2795 ± 0.00061
ATGTCACC | 0.385 ± 0.015
